Assay results published in PubChem BioAssay AID720700 (The Scripps Research Institute Molecular Screening Center, 2013).
The campaign covered roughly 370,000 compounds. About 3,100 (0.84%) were called active. What follows is part of a selection rich in actives, with near analogues and random picks from the rest. Values without a mark were called inactive. Cut-off read from the data, not from the text of the source: active = inhibition above about 9.5%; inactive = the rest.

The compounds below were run against 1-phosphatidylinositol 4,5-bisphosphate phosphodiesterase gamma-1 (Homo sapiens) (UniProt P19174) (assay: blockers of human PLCG1 activity – biochemical, fluorescence, purified enzyme, primary screen (AID 720700)). Conditions: purified PLC-gamma1, fluorogenic substrate, at 12.2 µM, active compounds read high.
Sequence of 1-phosphatidylinositol 4,5-bisphosphate phosphodiesterase gamma-1 (Homo sapiens) (P19174 whole entry, looked up): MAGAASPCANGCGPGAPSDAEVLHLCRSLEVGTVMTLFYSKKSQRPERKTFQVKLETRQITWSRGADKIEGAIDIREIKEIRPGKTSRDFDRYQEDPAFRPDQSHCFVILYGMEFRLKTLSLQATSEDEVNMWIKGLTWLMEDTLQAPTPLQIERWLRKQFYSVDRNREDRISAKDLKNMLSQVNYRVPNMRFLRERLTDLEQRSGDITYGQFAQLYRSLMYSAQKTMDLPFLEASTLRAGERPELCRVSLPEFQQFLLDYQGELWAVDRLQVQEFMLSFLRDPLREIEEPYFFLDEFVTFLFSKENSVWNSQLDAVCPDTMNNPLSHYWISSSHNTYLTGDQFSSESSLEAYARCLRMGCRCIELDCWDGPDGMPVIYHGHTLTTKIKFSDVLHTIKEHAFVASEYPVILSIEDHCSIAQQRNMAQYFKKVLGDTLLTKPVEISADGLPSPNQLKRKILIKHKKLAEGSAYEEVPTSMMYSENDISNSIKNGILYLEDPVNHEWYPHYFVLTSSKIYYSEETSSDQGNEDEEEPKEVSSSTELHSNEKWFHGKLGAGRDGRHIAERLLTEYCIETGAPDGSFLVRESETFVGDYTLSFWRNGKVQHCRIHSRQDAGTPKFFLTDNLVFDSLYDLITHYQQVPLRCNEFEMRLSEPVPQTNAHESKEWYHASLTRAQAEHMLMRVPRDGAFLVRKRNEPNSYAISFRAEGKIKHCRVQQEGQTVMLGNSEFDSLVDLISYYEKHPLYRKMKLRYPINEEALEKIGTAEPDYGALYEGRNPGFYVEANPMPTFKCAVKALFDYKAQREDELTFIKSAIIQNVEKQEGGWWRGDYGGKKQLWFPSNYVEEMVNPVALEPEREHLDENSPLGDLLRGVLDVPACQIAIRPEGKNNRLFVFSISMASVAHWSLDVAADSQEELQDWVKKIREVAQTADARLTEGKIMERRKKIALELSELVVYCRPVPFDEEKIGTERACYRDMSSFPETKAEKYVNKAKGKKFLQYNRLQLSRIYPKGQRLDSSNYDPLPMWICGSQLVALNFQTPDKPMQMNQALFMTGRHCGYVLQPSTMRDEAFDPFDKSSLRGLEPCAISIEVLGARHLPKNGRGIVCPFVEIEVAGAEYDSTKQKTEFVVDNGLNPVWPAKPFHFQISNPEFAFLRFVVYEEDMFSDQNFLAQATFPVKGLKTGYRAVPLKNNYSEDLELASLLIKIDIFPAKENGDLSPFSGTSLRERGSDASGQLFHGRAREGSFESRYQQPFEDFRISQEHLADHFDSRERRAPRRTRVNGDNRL
Work on `C=CCOC/C=C/C#CCN(CC=C)Cc1ccc(OC)cc1OC` yielded an inhibition of 2.05%. `COc1ccc(N2CCN(CCNS(=O)(=O)c3ccc([N+](=O)[O-])cc3)CC2)cc1` showed an inhibition of -0.14%. In the case of `CC1(C(=O)NCc2ccccc2)CSCC(=O)N1CCCN1CCOCC1` (stereo not given), the inhibition is reported as 10.3% (active). Work on `COc1cccc(CSc2nnc(-c3cccnc3)n2Cc2ccccc2)c1` yielded an inhibition of -0.88%. For `Cc1ccc(C)c(N2CCN(S(=O)(=O)c3c(C)[nH]c(C)c3C(=O)N3CCCC3)CC2)c1`, the inhibition was 17% (active). For `CCOC(=O)Nc1ccc2c(c1)N(C(=O)CCCl)c1ccccc1[S@]2=O`, the inhibition was -0.45%. Work on `O=C(NCc1ccco1)C1CCCN(S(=O)(=O)c2ccc(Cl)s2)C1` (stereo not given) yielded an inhibition of 2.2%. In the case of `CSc1ccccc1NC(=O)c1cc(Cl)sc1Cl`, the inhibition is reported as 3.13%. `Cn1c(=O)n(C)c2cc(NS(=O)(=O)c3ccc(F)cc3)ccc21` gave an inhibition of 0.25%. With `CCCC[C@H](C(=O)N(CC)c1ccccc1)[C@@H](O)c1ccc2ccccc2c1` the inhibition was 2.96%. `Nn1c(SCC(=O)Nc2ccc(S(N)(=O)=O)cc2)nnc1-c1n[nH]c2c1CCC2` was tested, and the inhibition was 3.04%. Work on `O=c1c2ccccc2c(-c2ccc(Br)cc2)nn1Cc1ccccc1` yielded an inhibition of -0.25%. Compound `Cc1[nH]c(C)c(S(=O)(=O)N2CCN(c3cccc(C(F)(F)F)c3)CC2)c1C(=O)N1CCCC1` has an inhibition of 0.67%. For `Cc1ccc(C23CC4CC(CC(C(=O)NCC(=O)O)(C4)C2)C3)cc1`, the inhibition was 9.87% (active). In the case of `CC1(C)CC(=O)C=C(NCCCN2CCCC2=O)C1`, the inhibition is reported as 1.47%. `COC(=O)[C@]12C[C@H](CC(=O)N3CCOCC3)C(=O)N(Cc3ccc(Cl)cc3Cl)C1=C[C@H](COCc1ccccc1)O[C@@H]2C` was tested, and the inhibition was 1.02%. Work on `Cc1nc(-c2ccc(F)cc2)c(CC(=O)Nc2cc(S(=O)(=O)N3CCCCC3)ccc2C)s1` yielded an inhibition of 0.89%. With `Cc1ccccc1NC(=O)C1CCN(c2ncccn2)CC1` the inhibition was -3.53%. `CCC(=O)Nc1nc(OC)cc(OC)n1` gave an inhibition of 2.37%. With `CCOC(=O)N1CCN(C(=O)C[C@H]2C[C@@]3(C(=O)OC)C(=C[C@H](C(C)(C)C)O[C@@H]3C)N(Cc3ccc(Cl)cc3Cl)C2=O)CC1` the inhibition was -0.28%. With `O=C(O)c1ccc(Cn2c(=S)[nH]c3cc(Cl)ccc3c2=O)cc1` the inhibition was 11% (active). Work on `CCn1c(SCC(=O)N/N=C/c2ccccc2OCC(=O)O)nnc1-c1ccc(C(C)(C)C)cc1` yielded an inhibition of -0.82%. With `CSc1ccc(C=Nn2c(-c3ccc(F)cc3)n[nH]c2=S)cc1` the inhibition was 3.12%. For `COc1ccc(C2C(C(C)=O)=C(O)C(=O)N2CCc2c[nH]c3ccccc23)cc1` (stereo not given), the inhibition was 0.47%. `COc1ccc(N2CC(C(=O)NCCS(=O)(=O)N3CCN(c4ccccc4)CC3)CC2=O)cc1` (stereo not given) showed an inhibition of 4.62%. Work on `CCOc1ccc(-c2c(C)n([O-])c3c([n+]2=O)CCCC3)cc1` yielded an inhibition of -0.45%. `FC(F)(F)c1cccc(NC(=S)OC2CCC23CCC(c2ccccc2)CC3)c1` (stereo not given) gave an inhibition of -0.1%. Compound `COc1cccc(C(=O)CC(=O)C(=O)Nc2ccc([N+](=O)[O-])cc2C)c1` has an inhibition of -0.82%. With `O=C(NCCC1=CCCCC1)C1CCN(S(=O)(=O)c2ccc(Cl)s2)CC1` the inhibition was -0.14%. `C=CCOc1ccccc1/C=N/NC(=O)Cc1ccccc1` was tested, and the inhibition was 13.9% (active). Work on `COc1ccc(C(=O)c2c(C)c(CCC#N)n3ccccc23)c(OC)c1` yielded an inhibition of -3.69%. In the case of `COc1cc(NC(=O)COC(=O)c2ccc([N+](=O)[O-])s2)cc(OC)c1OC`, the inhibition is reported as 16.4% (active). Compound `O=C(c1c[nH]c2ccccc12)N1CCC(Oc2cccnc2)CC1` has an inhibition of 5.31%. `CCCC[C@H]1C2CC(OC(=O)NCc3ccccc3)C(C2)[C@H]2CCCCN21` (stereo not given in full) showed an inhibition of -1.64%. For `O=C(NCc1ccc(F)cc1F)[C@@H]1CCCN1C(=O)[C@@H]1CCCN1C(=O)c1cccc(Cl)c1`, the inhibition was 11% (active). With `Cc1ccc(-c2cn(S(=O)(=O)c3cccc([N+](=O)[O-])c3)nc2N)cc1` the inhibition was 11.4% (active). `CCn1c(SCC(=O)N2CCCC2=O)nc2ccccc21` showed an inhibition of 3.16%. `CCCCn1c(CN2CCN(CCO)CC2)nc2ccccc21` was tested, and the inhibition was 0.96%. In the case of `O=C1N[C@@H](c2ccccc2)COC(=O)[C@H](Cc2ccc(F)cc2)C/C=C\C[C@@H]1CC(=O)N(CCO)Cc1ccccc1`, the inhibition is reported as 9.59% (active). With `COc1ccnc(NC(=S)N2CCN(c3ncc(C(F)(F)F)cc3Cl)CC2)c1` the inhibition was 4.36%.
